Source: the OligoGym collection

Target: TMEM156
Test: pooled miR-30 sensor sort-seq; sequence = guide strand
Conditions: shRNA

Compared with TTTATCGATTTCTCCTTGCTTG, TAGTTTATCGATTTCTCCTTGC is lower in sensor-assay potency score (higher = more potent): 0.0129 for the first, -0.128 for the second.

Work on TACACTGAAGTTAAAGTGCTGA yielded a sensor-assay potency score (higher = more potent) of 0.144.

Target: TMEM158
Test: as above
Conditions: shRNA

Compared with TCGCACTGGAAGCCCCGCGGGC, TATAAAACAAATACACAGGATT is higher in sensor-assay potency score (higher = more potent): -1.57 for the first, -0.653 for the second.

First: ATGACCAGGGTCATGAAGCAGG
Second: TTTTCTGCCATGAATCTAGGGC
The sensor-assay potency score (higher = more potent) of the first is lower: -1.09 for the first, -0.129 for the second.

Compared with AAGAGCAGTAGGTCGCACTGGA, TAGGTCGCACTGGAAGCCCCGC is lower in sensor-assay potency score (higher = more potent): 0.351 for the first, -0.714 for the second.

First: TCCAGGCTGAAGTCTAGGCAGC
Second: TGATGTTGCACGGCGCCGCCGC
The sensor-assay potency score (higher = more potent) of the first is lower: -1.79 for the first, -0.887 for the second.

Compared with TAGCAATTTAATCTTTTTGTTT, TTAAACATCTGCTTTTCGGAAC is higher in sensor-assay potency score (higher = more potent): -1.1 for the first, -0.542 for the second.

First: TAACGATAACTACAGCACGAAG
Second: TACGGTTCAGCCGCCAGCCCGG
The sensor-assay potency score (higher = more potent) of the first is lower: -1.77 for the first, -1.31 for the second.
